HIV RNase H inh: inhibitors of HIV-1 reverse transcriptase RNase H. P04585. RT-RNase H RNA/DNA duplex cleavage, fluorescence. inhibition, % at 10 µM. 65,000 compounds, 1.9% hits; in the data active = inhibition above about 50%
RmlCD inh mix: mixture blocks RmlC and RmlD coupled enzyme activity; RmlC/RmlD coupled enzyme inhibition, 384-well mixture HTS; inhibition, % at 5.5 µM; 110,000 compounds, 0.39% hits; in the data active = inhibition above about 30%, passing the limit was not always enough
* hit, by the source's call; . = not tested or not shown; + = active, no number. Shown is part of a subset that was picked to be rich in hits.

SMILES | HIV RNase H inh | RmlCD inh mix
CCOC(=O)Nc1nnc(-c2ccc(OC)c(OC)c2)s1 | 2 | 31*
COc1ccc(C[C@H]2COC(=O)[C@@H]2Cc2ccc(OC3OC(CO)C(O)C(O)C3O)c(OC)c2)cc1OC (some centres undefined) | . | -6
Cc1cc(OC(=O)c2ccco2)c2c3c(c(=O)oc2c1)CCC3 | -4 | -129
COCCCn1c2nc3ccccc3nc2c2c(=O)n(Cc3ccccc3Cl)cnc21 | 16 | 75*
Oc1ccc(C=Nc2cccc3ncccc23)c(O)c1 | 1 | -13
Cc1cc(=O)[nH]c2cc(O)ccc12 | . | -2
CCCCNC(=O)c1cn(C)c2ccc(S(=O)(=O)N3CCOCC3)cc2c1=O | -10 | .
CCC(=O)Oc1ccc2c(C)c(Cl)c(=O)oc2c1 | -6 | +
O=C(c1ccc(Oc2ccccc2)cc1)c1nc2c(n1O)CCCC2 | . | -5
COc1ccc(OC)c(N2Cc3cc(C)c(C)cc3C2)c1 | 62* | -4
CCOC(=O)c1c(-c2ccccc2)csc1NC(=O)c1nn(CC)cc1Br | 67* | 131
CC(=O)N1CCc2cc(S(=O)(=O)NC(Cc3ccccc3)C(=O)Nc3cc(C)ccn3)ccc21 (centres undefined) | . | 3
CCC(=O)Oc1ccc(-c2cnc3ccccc3n2)cc1 | . | -15
CCOC(=O)c1ccc(N2CSC3=C(C#N)C(c4cccs4)CC(=O)N3C2)cc1 (centres undefined) | 35 | -12
O=C(COc1ccc(Cl)cc1Cl)N(Cc1ccco1)C1CCS(=O)(=O)C1 (centres undefined) | -9 | 13
c1ccc(-c2nnc3sc(-c4ccncc4)nn23)cc1 | 27 | -7
CCC1(C)Cc2c(sc3c2c(=O)n(C)c2nnc(SCC(=O)c4ccc(Cl)cc4)n32)CO1 (centres undefined) | 13 | .
CCN(c1ccccc1)S(=O)(=O)c1cnc[nH]1 | -27 | -1
CCS(=O)(=O)N1CCN(c2nc(-c3ccccc3)cs2)CC1 | 56* | 16
Cc1n[nH]c(C)c1S(=O)(=O)N(CC(=O)N1CCc2ccccc21)c1ccc(C(C)C)cc1 | 51* | 2
CCCC1COC(Cn2cncn2)(c2ccc(C)cc2)O1 (centres undefined) | -11 | -3
CCOCCn1c(SCc2ccccc2)nc2c1c(=O)[nH]c(=O)n2C | -32 | -2
CCn1c(COc2ccc3c(c2)CCCC3)nnc1SCC(=O)Nc1nccs1 | 62* | 10
O=C(COc1ccc2c(c1)OCO2)Nc1ccc2c(c1)oc1ccccc12 | 59* | 8
Clc1ccc2nc3ccccn3c2c1 | -26 | 39*
SMILES | HIV RNase H inh | RmlCD inh mix
Cc1cc(-n2c(=O)c(C#N)cc3c(=O)n4ccccc4nc32)no1 | 4 | 55*
CCOc1ccc2nc(NS(C)(=O)=O)sc2c1 | 55* | 1
Cc1c(CCC(=O)O)c(=O)oc2cc3occ(-c4ccc(F)cc4)c3cc12 | -27 | -6
Cc1cccc(NC(=O)c2cccc(Cn3cc(Br)c([N+](=O)[O-])n3)c2)c1C | . | -2
CCOC(=O)Cn1c(=O)oc2cc(S(=O)(=O)Nc3ccc(N(CC)CC)cc3C)ccc21 | 50* | 6
CNc1nnc(-c2ccc(N(C)C)cc2)s1 | . | 131
CCn1cc(C(=O)NCc2ccco2)c(=O)c2cc(S(=O)(=O)N3CCCCCC3)ccc21 | -24 | 5
Cc1ccc(-c2nnc3sc(-c4ccc5c(c4)OCCO5)nn23)cc1 | 1 | .
C=CCn1sc(=N)c(C#N)c1N | 4 | 4
CCOCCn1c(SCC(=O)OCc2ccccc2)nc2c1c(=O)[nH]c(=O)n2C | 86* | -5
COc1ccc(N2CCN(Cc3cc(=O)oc4c3ccc3ccccc34)CC2)cc1 | 54* | .
CCOC(=O)N1CC=C2C(C#N)=C(N)C(C#N)(C#N)[C@H](c3cccs3)C2C1 (some centres undefined) | . | 8
COCCOC(=O)c1c(N)n(Cc2ccccc2)c2nc3ccccc3nc12 | 6 | 54
COC(=O)c1ccc2c(c1)NC(=O)C(N1CCCC1)S2 (centres undefined) | 4 | 7
O=C(CNCC1CCCO1)N1CCCc2ccccc21 (centres undefined) | -6 | 10
CC(C)c1ccc(NC(=O)C2CC(=O)N=C(N)S2)cc1 (centres undefined) | -3 | 9
Cc1ccccc1Cn1cc(NC(=O)CSc2nc3c(c(C(F)(F)F)n2)CCc2ccccc2-3)cn1 | . | 8
CC/C(O)=C(\C#N)c1nnc2n1CCCCC2 | . | 14
CCCCCCc1cc2cc(-c3nnc(-c4cc(OC)c(OC)c(OC)c4)o3)c(=O)oc2cc1O | . | 69*
CCOC(=O)c1sc(=S)n(-c2cc(F)ccc2F)c1N | 72* | -9
Cc1ccc(S(=O)(=O)NCCOC(=O)Nc2sc(=S)n(C)c2C)cc1 | 50* | -12
Cc1ccc(N2CC(C(=O)NCc3ccccn3)CC2=O)cc1 (centres undefined) | 24 | -12
C[n+]1cc(-c2ccccc2)n2c1CCCCC2 | . | 13
O=C(NC1CCS(=O)(=O)C1)c1ccccc1C(=O)c1ccccc1 (centres undefined) | -4 | 3
Cc1c(C)c2cc(Cl)c(OCc3nn[nH]n3)cc2oc1=O | -1 | -6
SMILES | HIV RNase H inh | RmlCD inh mix
O=C(Nc1ccc2oc(-c3ccccc3Cl)nc2c1)c1ncn[nH]1 | -11 | -9
CCOC(=O)N1CCC(NC(=O)c2ccc3c(c2)N(C)CCS3)CC1 | 0 | 61*
Cc1ccc(-c2nnc(N3CCCCC3)c3ccccc23)cc1S(=O)(=O)N1CCN(C)CC1 | -12 | 13
O=C(c1ccco1)N1CCN(/C(=N/S(=O)(=O)c2cccs2)c2ccccc2Cl)CC1 | -2 | -10
Brc1c(OCCOCCn2cncn2)ccc2ccccc12 | -37 | 4
CCC1(C)Cc2ccccc2-c2nc(NCCO)n(-c3ccccc3)c(=O)c21 (centres undefined) | 2 | -1
O=C(CSC1=NCCS1)Nc1ccc(S(=O)(=O)NC2CCCCC2)cc1 | . | -6
FC(F)(F)C1=CC(c2ccc(Br)cc2)=NCCN1 | . | -14
CCn1c(=N)c(C(=O)NC)cc2c(=O)n3cccc(C)c3nc21 | -24 | .
Cc1ccc(-n2c(O)c(C=Nc3ccccc3N)c(=O)[nH]c2=O)cc1C | 3 | -4
Cc1ccc(C)c(Cn2c(=O)n(CCCC(=O)NCc3ccco3)c(=O)c3ccccc32)c1 | -2 | .
Cc1ccc(S(=O)(=O)Nc2cc(C)c(O)c(S(=O)(=O)c3ccc(C)cc3)c2)cc1 | . | 9
CCOC(=O)C1CCN(C(C(=O)NC2CCCC2)c2ccc(C)cc2)CC1 (centres undefined) | . | 3
CCOc1ccccc1N1CCN(Cc2cccc(OC)c2OC)CC1 | 3 | 10
Cc1ccc(NC(=O)Cc2ncc(C(F)(F)F)cc2Cl)cc1Cl | . | 9
Cc1ccc2nc(SCC(=O)NCC3CCCO3)c(C#N)cc2c1 (centres undefined) | 59* | -18
CCOC(=O)c1c(C)n(C)c2c(C)cc(O)c(OC(=O)CC)c12 | 56* | 9
CCCc1cc(C(=O)Nc2sc(C)c(CC)c2C#N)no1 | 53* | .
CCOC(=O)c1c(-c2ccco2)csc1N | 56* | -6
O=C(NC(=S)Nc1nc2c(s1)CSc1ccccc1-2)c1ccccc1 | . | -9
